Experimental data taken from PubChem BioAssay (NCATS).
Inconclusive results are not listed. Calls of active or inactive are those of the source. Calls come from the whole dose curve; as a rule, active = well fitted inhibition curve with a large enough effect; inconclusive = small, poorly fitted or top-dose-only effect; inactive = flat fitted curve, though single readings scatter.

Legend:
Assay in all cases: qHTS profiling for inhibitors of Plasmodium falciparum proliferation (AID 504749); note: nearly all actives have a fitted effect of over 60% in size
Conditions in all cases: P. falciparum in erythrocytes, SYBR Green DNA, 72 h; series mostly up to 28.7 µM
[1] = tested on: CP297
Method in brief: (§1)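 Three-day growth assay of blood-stage parasites in erythrocytes (0.3% parasitemia, 2.5% hematocrit) at 37 C, 5% CO2, quantified by SYBR Green DNA staining after overnight detergent lysis.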

[2] = tested on: CP305
Method in brief: as §1

[3] = tested on: CP315
Method in brief: as §1

[4] = tested on: CP325
Method in brief: as §1

[5] = tested on: CP329
Method in brief: as §1

[6] = tested on: CP335
Method in brief: as §1

[7] = tested on: DFO2036
Method in brief: as §1

[8] = tested on: DIV14
Method in brief: as §1

[9] = tested on: DIV17
Method in brief: as §1

[10] = tested on: DIV30
Method in brief: as §1

[11] = tested on: ECU
Method in brief: as §1

[12] = tested on: FAB9
Method in brief: as §1

[13] = tested on: HB3
Method in brief: as §1

[14] = tested on: JCK
Method in brief: as §1

[15] = tested on: N140
Method in brief: as §1

[16] = tested on: P93_24
Method in brief: as §1

[17] = tested on: P94_40
Method in brief: as §1

[18] = tested on: GB4
Method in brief: as §1

[19] = tested on: ICS
Method in brief: as §1

[20] = tested on: Dd2
Method in brief: as §1

Measured: Potency

CCN(CC)CCOC(=O)C(c1ccccc1)c1ccccc1
not listed: [18] | [19] | [20]
inactive: all other assays above

Cc1ccc(S(=O)(=O)NC(=O)NC2CCCCC2)cc1
not listed: [20]
inactive: all other assays above

COc1ccccc1Oc1c(NS(=O)(=O)c2ccc(C(C)(C)C)cc2)nc(-c2ncccn2)nc1OCCO
not listed: [19]
inactive: all other assays above

FC(F)(F)C(Cl)Br (configuration not stated)
not listed: [9]
inactive: all other assays above

Cc1c(NC(C)C)c(=O)n(-c2ccccc2)n1C
not listed: [11] | [19]
inactive: all other assays above

Cc1cc(C)c(NC(=O)CN(CC(=O)O)CC(=O)O)c(C)c1Br
not listed: [7] | [11] | [15] | [16] | [17]
inactive: all other assays above

Cc1cccc(C(=O)O)c1O
not listed: [8] | [9]
inactive: all other assays above

CCCCCCCCCCCCCCCCCCO
not listed: [8] | [9]
inactive: all other assays above

CNc1c2c(nn1C)CCCC2
not listed: [8]
inactive: all other assays above

CN(C/C=C/C#CC(C)(C)C)Cc1cccc2ccccc12
not listed: [17] | [19]
inactive: all other assays above

O=C(O)c1cc(=O)c2ccccc2o1
not listed: [9] | [18]
inactive: all other assays above

Cn1c([N+](=O)[O-])cnc1COC(N)=O
not listed: [9]
inactive: all other assays above
